# Publication PMC4336329 (PLoS ONE, 2015)
# Hit rate of the full screen: of about 310,000 compounds, about 14,000 (4.5%) showed an effect of 50% or more. The effect is printed as a negative number. For the sample, strong results were picked, then their nearest neighbours and some compounds at random.
# Target: human ether-à-go-go-related gene (hERG) potassium channel (human, UniProt Q12809)
# Assay: primary screen, population patch clamp on CHO cells stably expressing hERG; higher = less effect of the substance
# 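Note: peak tail current of the secondary pulse compared with the same well before compound.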
# human ether-à-go-go-related gene (hERG) potassium channel, sequence (Q12809 whole entry, looked up): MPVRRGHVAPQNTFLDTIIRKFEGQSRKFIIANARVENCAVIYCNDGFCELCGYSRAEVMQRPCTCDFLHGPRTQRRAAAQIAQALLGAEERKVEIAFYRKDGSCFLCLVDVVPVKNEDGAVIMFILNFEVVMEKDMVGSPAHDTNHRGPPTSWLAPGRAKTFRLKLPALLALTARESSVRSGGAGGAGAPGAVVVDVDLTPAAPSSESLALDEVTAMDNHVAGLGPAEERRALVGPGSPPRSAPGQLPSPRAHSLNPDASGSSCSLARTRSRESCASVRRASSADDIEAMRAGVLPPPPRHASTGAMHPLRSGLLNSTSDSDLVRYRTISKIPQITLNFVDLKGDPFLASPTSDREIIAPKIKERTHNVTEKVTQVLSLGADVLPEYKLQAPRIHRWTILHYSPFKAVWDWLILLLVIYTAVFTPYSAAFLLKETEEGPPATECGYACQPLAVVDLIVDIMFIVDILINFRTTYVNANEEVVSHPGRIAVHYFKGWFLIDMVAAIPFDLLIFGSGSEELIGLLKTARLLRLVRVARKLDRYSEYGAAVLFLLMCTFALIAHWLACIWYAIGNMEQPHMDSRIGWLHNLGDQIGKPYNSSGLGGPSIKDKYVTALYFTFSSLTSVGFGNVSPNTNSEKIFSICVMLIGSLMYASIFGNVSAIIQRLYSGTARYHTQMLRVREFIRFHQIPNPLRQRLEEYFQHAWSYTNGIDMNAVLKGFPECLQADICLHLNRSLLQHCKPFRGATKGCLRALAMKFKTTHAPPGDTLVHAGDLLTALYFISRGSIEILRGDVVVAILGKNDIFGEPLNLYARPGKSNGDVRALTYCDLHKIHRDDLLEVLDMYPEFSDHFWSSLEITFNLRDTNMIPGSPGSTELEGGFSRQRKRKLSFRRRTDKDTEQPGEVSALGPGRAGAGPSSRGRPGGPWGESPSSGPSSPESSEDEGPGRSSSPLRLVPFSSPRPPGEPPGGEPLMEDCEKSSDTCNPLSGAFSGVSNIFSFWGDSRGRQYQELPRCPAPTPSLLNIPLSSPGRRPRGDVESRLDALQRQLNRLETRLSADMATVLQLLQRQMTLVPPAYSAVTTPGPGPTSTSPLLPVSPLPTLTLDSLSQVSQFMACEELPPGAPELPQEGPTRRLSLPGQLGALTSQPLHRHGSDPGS
row,Compound,"hERG current change (%, negative = inhibition) at 10uM [%]"
1,Cc1ccc2c(c1)C(c1ccccc1)N(C(=O)c1ccc(F)cc1)CC(=O)N2 (centres unmarked),-6.99
2,CCOc1ccc(CCNC(=O)COC(=O)Cc2ccc(F)cc2)cc1OCC,-26.6
3,CCC1=C(OC(=O)N(CC)CC)N2C(=O)OC(=NCCc3c[nH]c4ccccc34)[C@]2(C)[C@H]2C1=CC[C@H]1C(=O)N(CC)C(=O)[C@H]12,-9.68
4,CN1CCN(C(=O)CC2C(=O)NCCN2Cc2ccc(-c3ccccc3)cc2)CC1 (centres unmarked),2.25
5,COc1ccc(NS(=O)(=O)c2cccc(C(=O)NCC3(N4CCOCC4)CCCCC3)c2)cc1,-36.7
6,COc1ccc(S(=O)(=O)N2CCCC(C(=O)Nc3ccc(NC(=O)c4ccccn4)cc3)C2)cc1 (centres unmarked),4.17
7,O=C(c1ccc(Cl)cc1)C1CCCN(Cc2cccc3cnccc23)C1 (centres unmarked),-44.8
8,CNC(=S)N(Cc1cccs1)Cc1cc2ccc(OC)cc2[nH]c1=O,6.44
9,Cc1cc(NC(=O)CSc2nncc(=O)n2N)no1,1.99
10,COc1ccc2oc(C(=O)Nc3nccs3)c(C)c2c1,16.7
11,CC(=O)N1CCN(CC(=O)Nc2cc([N+](=O)[O-])ccc2Cl)CC1,15.5
12,Cn1nc(C(=O)OCc2ccc(F)cc2)c2ccccc2c1=O,3.57
13,Cc1cccc(NC(=O)CC2C(=O)NCCN2C(=S)Nc2ccccc2)c1 (centres unmarked),1.17
14,Cc1ccc(C2(c3ccccc3)NC(=O)N(CC(=O)NC3(C#N)CCCC3)C2=O)cc1C (centres unmarked),-63.4
15,O=C(NCCc1cccnc1)C1CCC(=O)N(Cc2cccc(C(F)(F)F)c2)C1 (centres unmarked),-8.64
16,Cc1ccccc1NC(=O)NC1(C(=O)NCC2CCCO2)CCCCC1 (centres unmarked),17.5
17,COc1ccc(Cn2c(=O)[nH]c3cc(C(=O)NC4CCN(Cc5ccccc5)CC4)ccc32)cc1,-3.88
18,CS(=O)(=O)N(Cc1ccccc1)c1ccccc1C(=O)N1CCN(c2ccccc2)CC1,-46.6
19,Cc1ccc(C(=O)NCCc2nnc3ccc(SCC(=O)Nc4ccccc4F)nn23)cc1,-12.7
20,CCCCN(C)Cc1c(C)[nH]c2c(Cl)cccc2c1=O,-38.7
21,CCOC(=O)c1ccc(NC(=S)NCCCN2CCCCC2)cc1,-42
22,c1csc(CNc2ncnc3nc[nH]c23)c1,-2.79

row,Compound,"hERG current change (%, negative = inhibition) at 10uM [%]"
1,O=C(O)CSCC(=O)N1CCN(c2ncnc3scc(-c4ccccc4)c23)CC1,25.4
2,FC(F)(F)c1cccc(Nc2cc(-c3ccccc3)nc3ncnn23)c1,13.5
3,CSc1ccc(C(=O)C2CCCN(C(=O)c3ccc(C)nc3)C2)cc1 (centres unmarked),-22.4
4,CCCn1c2c(c(O)c(C(=O)NCCCN(CC)CC)c1=O)CCCC2.Cl,-55
5,COc1ccc(Br)cc1CN1CCN(Cc2c[nH]c3ccccc23)CC1.O=C(O)C(=O)O,-29.2
6,CN(Cc1ccccc1)CC(O)COc1ccc(CNCCc2ccncc2)cc1 (centres unmarked),-17.5
7,CCOc1cc(/C=C(\C#N)C(=O)NCC2CCCO2)ccc1O (centres unmarked),-3.03
8,CC(=O)c1ccc(NC(=O)COc2ccccc2C(=O)Nc2ccccc2)cc1,9.66
9,CCCNC(=S)N1CCN(c2nc(-c3ccc(C)cc3)cs2)CC1,5.6
10,NC(=O)C1CCN(C(=O)c2ccc(OCC(=O)Nc3cccc(C(F)(F)F)c3)cc2)CC1,1.96
11,O=C(OCCOCCN=C1NS(=O)(=O)c2ccccc21)c1ccccc1,2.47
12,CCOC(=O)C1(Cc2cccc(OC)c2)CCN(Cc2cccn2-c2nccs2)CC1,-72
13,CCOCCCNC(=O)c1cc(Sc2nnc(C)s2)nc2ccccc12,-2.23
14,COc1ccc(NC(=O)CC(c2ccc(F)cc2)c2ccc(OC(C)C)cc2)cc1 (centres unmarked),3.91
15,CCc1cc(=O)oc2c(CN3CCN(C)CC3)c(O)ccc12,8.25
16,NC(=O)c1ccccc1-c1nc(-c2ccccc2)no1,-76.5
17,CCN(CC)C(=O)CSC1=C(C#N)C(c2ccco2)C(C(=O)OCCOC)=C(C)N1 (centres unmarked),10.5
18,O=[N+]([O-])c1cccc2c(N3CCCC3)ccnc12,-77.7
19,O=C(CN1CC[n+]2c(-c3cccs3)csc21)c1ccc(-c2ccccc2)cc1.[Br-],-54.3
20,O=C(NCCc1cnccn1)C1CCC(=O)N(Cc2ccc(Cl)cc2)C1 (centres unmarked),2.46
21,O=C(COC(=O)c1cccc(S(=O)(=O)NCc2ccccc2)c1)Nc1ccccc1OC(F)F,11.5
22,COC(=O)c1cc(S(=O)(=O)N2CCC(C)CC2)ccc1F,-18

row,Compound,"hERG current change (%, negative = inhibition) at 10uM [%]"
1,Cc1ccc(NC(=S)N2CCn3cccc3C2c2cccnc2)cc1 (centres unmarked),-37.3
2,CCn1c(SCC(=O)Nc2nc(C)c(C)s2)nnc1-c1cccs1,-73.4
3,O=C1OC(/C=C/c2ccccc2)=NC/1=C\c1cccnc1,19.4
4,O=C(O)CN1C(=O)/C(=C2\SC(=S)N(C(Cc3ccccc3)C(=O)O)C2=O)c2ccccc21 (centres unmarked),2.15
5,CCOC(=O)c1c(NC(C)=O)sc2c(OC)c(Br)ccc12,2.16
6,CCN1CCCC1CNCc1ccc(Cl)cc1Cl.Cl (centres unmarked),-64.6
7,O=CNc1ccccc1,14.6
8,Cn1cccc1C(=O)NC(=O)COC(=O)CCNS(=O)(=O)c1cccc(C(F)(F)F)c1,-52.4
9,COc1ccc(S(=O)(=O)NCC(c2ccc(F)cc2)N2CCN(C)CC2)cc1 (centres unmarked),-36.4
10,O=C(O)CC(SCC(=O)Nc1ccccc1)C(=O)O (centres unmarked),23
11,O=C(c1ccco1)N1CCN(c2ccc([N+](=O)[O-])cc2Cl)CC1,-71.4
12,CCCCSc1nc(CCC)cc(=O)[nH]1,-7.39
13,COc1ccc(N2CCN(C(=O)CCC(=O)N3CCOc4ccc(C)cc43)CC2)cc1,-42.7
14,C=CCc1ccc(OCCOCCOc2cccc3ccc(C)nc23)c(OC)c1.O=C(O)C(=O)O,-61.6
15,COc1ccccc1-c1nn(-c2ccccc2)cc1C(=O)NCC(c1ccco1)N1CCCC1 (centres unmarked),-53
16,Cc1noc(C)c1C(=O)Nc1nc(-c2cccs2)cs1,-56.9
17,O=C(NCC1CCCO1)C1CCN(S(=O)(=O)c2cc(Cl)ccc2Cl)CC1 (centres unmarked),-19
18,CCOc1ccccc1CN1CCCC(C(=O)Nc2cccc(-n3cccn3)c2)C1 (centres unmarked),-69.5
19,CN(Cc1cc2ccccc2[nH]c1=O)C(=O)COc1ccccc1,-8.32
20,CCCCOC(=O)c1sc2nc(N3CCOCC3)c3c(c2c1N)CC(C)(C)OC3,9.29
21,CCOC(=O)C1CCCCN1Cc1cn[nH]c1-c1ccc(F)cc1F (centres unmarked),1.06
